Source: PubChem BioAssay AID1159580 (chemical genetic matrix, 2015)
The campaign covered roughly 5,500 compounds. About 2,000 (36%) were called active. Not shown: some 18% with an inconclusive outcome. Rule as the data show it: active = normalized growth mostly below about 0.91 (no sharp cut-off); inconclusive = no clear call, values can overlap the other calls; inactive = mostly above about 0.92. This is one part of the list.

Experiment: chemical genetic growth profiling, strain panel (AID 1159580);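 also: tested at 20 µM; growth read once vehicle control cultures reached saturation at 30 °C; 1 = growth at the plate median or of vehicle wells; lower values mean less growth of the strain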
Conditions: S. cerevisiae deletion strains, growth OD

Measured: normalized growth

C[N+]1(C)CCc2cc3c(cc2[C@H]1C1OC(=O)c2c1ccc1c2OCO1)OCO3 (stereo not given in full)
inactive: locus YAL021C, strain ccr4, stronger effect = lower value 0.981 | locus YAL026C, strain drs2, stronger effect = lower value 0.987 | locus YAL030W, strain snc1, stronger effect = lower value 0.999 | locus YBL061C, strain skt5, stronger effect = lower value 1 | locus YBR009C, strain hhf1, stronger effect = lower value 0.992 | locus YBR023C, strain chs3, stronger effect = lower value 1.01 | locus YBR171W, strain sec66, stronger effect = lower value 1 | locus YBR231C, strain swc5, stronger effect = lower value 1.01 | locus YBR279W, strain paf1, stronger effect = lower value 0.997 | locus YCL011C, strain gbp2, stronger effect = lower value 0.999 | locus YCL016C, strain dcc1, stronger effect = lower value 0.991 | locus YCL061C, strain MRC1, stronger effect = lower value 0.994 | locus YCL069W, strain vba3, stronger effect = lower value 0.999 | locus YCR088W, strain abp1, stronger effect = lower value 0.997 | locus YDL005C, strain med2, stronger effect = lower value 1 | locus YDL040C, strain nat1, stronger effect = lower value 0.996 | locus YDR001C, strain nth1, stronger effect = lower value 0.983 | locus YDR069C, strain doa4, stronger effect = lower value 1.02 | locus YDR137W, strain rgp1, stronger effect = lower value 0.996 | locus YDR159W, strain sac3, stronger effect = lower value 1.07 | locus YDR195W, strain ref2 0.989 | locus YDR297W, strain sur2, stronger effect = lower value 1.01 | locus YDR334W, strain swr1, stronger effect = lower value 0.986 | locus YDR335W, strain msn5, stronger effect = lower value 0.996 | locus YDR392W, strain spt3, stronger effect = lower value 0.982 | locus YEL003W, strain gim4, stronger effect = lower value 1 | locus YEL037C, strain rad23, stronger effect = lower value 0.99 | locus YEL061C, strain CIN8 (second series), stronger effect = lower value 0.99 | locus YER015W, strain faa2, stronger effect = lower value 0.992 | locus YER016W, strain bim1, stronger effect = lower value 1 | locus YER111C, strain swi4, stronger effect = lower value 1.01 | locus YER155C, strain BEM2 (second series), stronger effect = lower value 1 | locus YFR010W, strain ubp6, stronger effect = lower value 0.989 | locus YGL167C, strain pmr1, stronger effect = lower value 0.998 | locus YGL173C, strain kem1, stronger effect = lower value 1.01 | locus YGL227W, strain vid30, stronger effect = lower value 1 | locus YGL240W, strain doc1, stronger effect = lower value 1.01 | locus YGL253W, strain hxk2, stronger effect = lower value 0.995 | locus YHR013C, strain ard1, stronger effect = lower value 0.957 | locus YHR027C, strain rpn1, stronger effect = lower value 0.992 | locus YHR030C, strain SLT2, stronger effect = lower value 1.06 | locus YHR079C, strain IRE1, stronger effect = lower value 1.06 | locus YHR142W, strain chs7, stronger effect = lower value 0.981 | locus YJL092W, strain hpr5, stronger effect = lower value 0.995 | locus YJL095W, strain BCK1 (second series), stronger effect = lower value 0.994 | locus YJL095W, strain BCK1, stronger effect = lower value 1.06 | locus YJL115W, strain asf1, stronger effect = lower value 0.978 | locus YJL129C, strain trk1, stronger effect = lower value 1 | locus YJL154C, strain vps35, stronger effect = lower value 0.991 | locus YJL164C, strain tpk1, stronger effect = lower value 0.98 | locus YJL166W, strain qcr8, stronger effect = lower value 1 | locus YJL187C, strain SWE1, stronger effect = lower value 1.02 | locus YJR066W, strain TOR1, stronger effect = lower value 0.973 | locus YKL160W, strain elf1, stronger effect = lower value 0.989 | locus YKR026C, strain gcn3, stronger effect = lower value 0.991 | locus YKR091W, strain srl3, stronger effect = lower value 0.988 | locus YLL001W, strain dnm1, stronger effect = lower value 0.97 | locus YLL026W, stronger effect = lower value 1 | locus YLL041C, strain sdh2, stronger effect = lower value 0.993 | locus YLR027C, strain aat2, stronger effect = lower value 1.01 | locus YLR113W, strain HOG1, stronger effect = lower value 1.03 | locus YLR221C, strain rsa3, stronger effect = lower value 1.03 | locus YLR258W, strain gsy2, stronger effect = lower value 1.01 | locus YLR262C, strain YPT6 (second series), stronger effect = lower value 0.995 | locus YLR320W, strain mms22, stronger effect = lower value 1.03 | locus YLR342W, strain FKS1, stronger effect = lower value 0.996 | locus YLR357W, strain rsc2, stronger effect = lower value 0.956 | locus YLR370C, strain arc18, stronger effect = lower value 1.01 | locus YLR384C, strain iki3, stronger effect = lower value 0.999 | locus YML120C, strain ndi1, stronger effect = lower value 0.991 | locus YMR058W, strain fet3, stronger effect = lower value 0.986 | locus YMR125W, strain sto1, stronger effect = lower value 0.97 | locus YMR129W, stronger effect = lower value 1 | locus YMR205C, strain PFK2, stronger effect = lower value 0.971 | locus YMR231W, strain pep5, stronger effect = lower value 0.983 | locus YNL071W, strain lat1, stronger effect = lower value 0.997 | locus YNL183C, strain NPR1, stronger effect = lower value 0.974 | locus YNL209W, strain ssb2, stronger effect = lower value 1 | locus YNL248C, strain rpa49, stronger effect = lower value 0.959 | locus YNL322C, strain KRE1 (second series), stronger effect = lower value 1 | locus YNR049C, strain mso1, stronger effect = lower value 1.01 | locus YOR001W, strain rrp6, stronger effect = lower value 1.01 | locus YOR070C, strain gyp1, stronger effect = lower value 1.02 | locus YOR080W, strain dia2, stronger effect = lower value 1.01 | locus YOR083W, strain WHI5, stronger effect = lower value 0.997 | locus YOR106W, strain vam3, stronger effect = lower value 0.963 | locus YOR231W, strain MKK1, stronger effect = lower value 1.03 | locus YOR265W, strain rbl2, stronger effect = lower value 1.01 | locus YOR270C, strain vph1, stronger effect = lower value 0.967 | locus YOR290C, strain snf2, stronger effect = lower value 0.95 | locus YPL051W, strain arl3, stronger effect = lower value 1.04 | locus YPL078C, strain atp4, stronger effect = lower value 0.965 | locus YPL106C, strain sse1, stronger effect = lower value 0.999 | locus YPL240C, strain hsp82, stronger effect = lower value 1.01 | locus YPL256C, strain CLN2, stronger effect = lower value 1.03
